High-throughput results deposited in PubChem by National Center for Advancing Translational Sciences (NCATS).
Shown are actives, neighbours in structure and some others; about 7.5% of the full set was active somewhere.
FMDV antiviral – High Throughput Screening for Foot and Mouth Disease Virus Antivirals. Potency, µM (highest dose often 57.9 µM), for the others: top-dose activity change, negative = inhibition, hits mostly inhibitors. 1.2% of 410,000 active. FMDV antiviral cell-based qHTS; calls by dose curve; tested in HEK293T cells; further: read-out not given here; potency means the concentration at half of the fitted maximal effect; nearly all actives have a fitted effect of over 45% in size
VACV mCherry inh – qHTS for Stage-Specific Inhibitors of Vaccinia Orthopoxvirus: mCherry Reporter Primary qHTS; 0.63% of 310,000 active; AID 720579, 2013; Vaccinia virus mCherry reporter infection, fluorescence; Potency, µM (top dose mostly 36.5 µM), inactives show at the highest dose activity change, negative = inhibition, hits mostly inhibitors; calls by dose curve; tested in A549 cells; further: potency means the concentration at half of the fitted maximal effect; nearly all actives have a fitted effect of over 35% in size
HCMV inh – qHTS Assay for inhibitors of the human cytomegalovirus (HCMV); HFF cells, HCMV-luciferase reporter, 72 h; hits give low values; activity change, negative = inhibition, % at 57.5 µM; 4.5% of 410,000 active; AID 1259415, 2018; in the data active means activity change below about -60%; inconclusive means no clear call, values can overlap the other calls; inactive means above about -39%
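Two-dose cell screen: HFF monolayers treated with compounds and infected with luciferase-expressing HCMV at 1 PFU/cell, 72 h at 37C, then lysed for luciferase measurement.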
Vaccinia Venus – qHTS for Stage-Specific Inhibitors of Vaccinia Orthopoxvirus: Venus Reporter Primary qHTS; Vaccinia virus Venus reporter expression, fluorescence; Potency, µM (highest dose often 36.5 µM), for inactives: at the top dose activity change, negative = inhibition, hits mostly inhibitors; 0.46% of 330,000 active; calls by dose curve; tested in A549 cells; further: potency means the concentration at half of the fitted maximal effect; nearly all actives have a fitted effect of over 30% in size
HCV inhibitor – qHTS Assay for Inhibitors of Hepatitis C Virus (HCV); Huh7.5.1 HCVcc-Cre infection, luciferase reporter, 44 h; Potency, µM (highest dose often 41.8 µM), without a hit: top-dose activity change, negative = inhibition, hits mostly inhibitors; 3.4% of 340,000 active; further: potency means the concentration at half of the fitted maximal effect
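Infectious HCV cell culture screen: compound-treated cells (1,000/well, pre-plated 4 h) are infected with HCVcc-Cre at roughly 0.5 moi and grown 44 h. Infection is quantified by luciferase signal after 15 min substrate incubation at room temperature.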
FBPA Giardia inh – qHTS Assay for Inhibitors of Fructose-1,6-bisphosphate Aldolase from Giardia Lamblia; purified Giardia FBPA; Potency, µM (doses to about 59.6 µM), for the others: at the highest dose activity, negative = inhibition, usual class: inhibitors; 0.71% of 290,000 active; A8B2U2; AID 2451, 2010; further: potency means the concentration at half of the fitted maximal effect; nearly all actives have a fitted effect of over 55% in size
Target sequence (A8B2U2 whole entry, looked up): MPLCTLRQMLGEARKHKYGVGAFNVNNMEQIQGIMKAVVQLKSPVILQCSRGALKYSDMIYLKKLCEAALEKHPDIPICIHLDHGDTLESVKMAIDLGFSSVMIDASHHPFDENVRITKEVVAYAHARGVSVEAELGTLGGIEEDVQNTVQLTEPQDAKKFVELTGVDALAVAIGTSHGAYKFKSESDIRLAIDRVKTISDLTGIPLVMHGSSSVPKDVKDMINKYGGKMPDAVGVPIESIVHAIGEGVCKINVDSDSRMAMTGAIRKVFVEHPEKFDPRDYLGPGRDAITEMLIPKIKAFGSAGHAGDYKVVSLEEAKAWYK
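40 nM FBPA preincubated 10 min at RT with compound (up to 57.5 uM final), then substrate plus GAPDH/TPI/NAD/arsenate coupling and diaphorase/resazurin added. Fluorescence read after 20 min at RT, 525/598 nm.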
An asterisk follows results filed as active; i = inactive; ? = inconclusive; / = not tested or not shown; + = active, no number; [ ] = dose if it differs, or a comment. Unless noted, the call rests on the fitted dose curve; in most records, active means well fitted curve in the direction sought with a large enough effect; inconclusive means small, poorly fitted or top-dose-only effect, or another doubt; inactive means no such curve, though single readings can be large; an effect the other way counts as inactive or inconclusive. On the % scale 0 is the no-effect control and ±100 the full control effect.

SMILES	FMDV antiviral	VACV mCherry inh	HCMV inh	Vaccinia Venus	HCV inhibitor	FBPA Giardia inh
N#Cc1nc(Nc2cccc(Cl)c2)c2ncn(C3CCCC3)c2n1	-57.1%	/	-87.0*	/	/	/
COc1cc(Br)cc(/C=N/NC(=O)Cc2ccc(C(F)(F)F)cc2[N+](=O)[O-])c1O	-22.8%	20µM*	-102.1*	12.6µM*	?	-3.2%
O=Nc1c(O)c2ccccc2c2ccccc12	11.2µM*	?	-97.6*	10µM*	?	/
CCOCCC(=O)Nc1ccc2c(c1)c(=O)n(C)n2Cc1cccc(C(F)(F)F)c1	0.0%	-29.8%	-61.7*	-7.8%	/	/
CC1CCc2sc(C(=O)OCC(=O)NC(C)C)cc2C1 (stereo not drawn)	10.9%	-14.7%	?	-18.1%	20.6%	5.7%
N=c1n(CCN2CCCCC2)c2ccccc2n1CC(O)c1ccc(Cl)c(Cl)c1 (stereo not drawn)	/	?	-97.2*	11.2µM*	12.6µM*	3.7%
CC(=O)Nc1cccc(Oc2nc(C(F)(F)F)nc3ccccc23)c1	-19.0%	-16.4%	-22.1	-6.4%	-14.1%	0.5%
CC(=O)N(C)CC#CCN1CCCC(CO)C1 (stereo not drawn)	-11.6%	/	-60.7*	/	/	/
O=C(Nc1ccc(Cn2cccn2)cc1)c1ccc(COc2ccc(Br)cc2)cc1	-18.9%	-18.6%	21.6	-6.6%	8.5%	2.1%
CCOc1ccc(S(=O)(=O)N2CCN(CC)CC2)cc1NC(=O)c1ccccc1F	11.0%	-21.3%	-83.8*	-24.8%	-14.8%	2.7%
CC1(C)C(=O)CC[C@]2(C)C3C(=O)C=C4[C@H]5C[C@@](C)(C(=O)O)CC[C@]5(C)CC[C@]4(C)[C@]3(C)CC[C@@H]12 (stereo partly drawn)	-16.3%	i	13.5	-15.6%	17.8%	24.7%
N#Cc1ccc(NC(=O)Nc2ccc(Oc3ccc(NC(=O)Nc4ccc(C#N)cc4)cc3)cc2)cc1	0.0%	i	-82.4*	-22.0%	?	-7.9%
Cc1nn(-c2ccccc2)c(OC(=O)C(C)C)c1Sc1ccccc1	-19.2%	-13.9%[7.34 µM]	-6.4	-2.7%[7.34 µM]	/	/
c1ccc(-c2cnc(CSc3ncnc4sccc34)o2)cc1	-5.5%	-18.7%	3.4	-18.9%	11.2µM*	-17.4%
CC(=O)Nc1cccc(Oc2nc(-c3ccccn3)nc3ccccc23)c1	?	?	-61.2*	-20.4%[7.34 µM]	?	-7.8%
COc1ccc(Oc2c(OC)cc([N+](=O)[O-])c3ncccc23)cc1	?	?	4.3	-9.6%	-24.1%	/
Nc1[nH]c(C(=O)c2ccccc2)c(-c2cccc(C(F)(F)F)c2)c1C(=O)NCCc1c[nH]c2ccccc12	/	/	-72.3*	/	/	/
O=C(CSc1ncn[nH]1)N1N=C2/C(=C/c3ccccc3)CCCC2C1c1ccccc1 (stereo not drawn)	-23.0%	/	-90.2*	/	-24.6%	-1.0%
O=C(Nc1ccc(Oc2ccc3c(c2)C(=O)N(c2ccc(O)cc2)C3=O)cc1)c1cccs1	-16.3%	-10.8%	-77.5*	-11.8%	-13.2%	0.4%
CC(C)c1nnc(NC(=O)c2nc(S(=O)(=O)Cc3ccccc3)ncc2Cl)s1	4.47µM*	?	-110.4*	?	?	/
CC(=O)c1ccc(N2CCN(C(=O)c3ccc(C(=O)c4ccccc4)cc3)CC2)cc1	-22.9%	/	10.6	/	?	/
COc1cc(/C=N/n2c(-c3ccc4c(c3)NC(=O)CO4)csc2=Nc2cccc(C)c2)ccc1O	?	-7.2%	-96.5*	?	7.08µM*	5.0%
Cc1nn(S(=O)(=O)c2ccc(Cl)cc2)c(C)c1Sc1ccc([N+](=O)[O-])cc1	?	-10.0%	-77.5*	-7.0%	?	0.6%
CCC(CO)Oc1cc(NC(=O)c2ccccc2)c2ncn(C(C)C)c2c1 (stereo not drawn)	-22.2%	-12.6%	-1.3	-7.5%	?	/
CCNC(=O)c1c(NC(=O)COc2ccc(F)cc2)sc2c1CCCC2	3.5%	-4.2%	-0.9	-3.3%	/	/
SMILES	FMDV antiviral	VACV mCherry inh	HCMV inh	Vaccinia Venus	HCV inhibitor	FBPA Giardia inh
N=c1n(CCN2CCCCC2)c2ccccc2n1CC(=O)c1ccc(Cl)c(Cl)c1	?	-8.0%	-18.8	-8.5%	?	?
Cn1c(=O)c2cc(NC(=S)NCc3ccccc3F)ccc2n1Cc1ccccc1	-17.9%	-4.9%	-20.4	-9.1%	/	/
OC[C@@H]1CN(Cc2ccccc2)C[C@H](n2cnc3c(NCc4ccc(F)cc4)ncnc32)O1	39.6%	-14.9%	-0.5	-8.8%	/	/
COc1ccc(N(CC(=O)NCc2ccco2)C(=O)CCC(=O)Nc2nccs2)cc1	-1.2%	i	12.2	-3.8%	16.4%	-1.1%
Nc1nc2c(-c3ccc([N+](=O)[O-])cc3)nnn2c2ccccc12	/	/	-15.8	/	/	/
CC(O)(COc1ccccc1)c1ccc2c(c1)CN(Cc1cccc3cccnc13)CCO2 (stereo not drawn)	-14.8%	i	/	-3.4%	/	/
Cn1c(=O)c2c(nc(N/N=C/c3cccs3)n2Cc2ccccc2)n(C)c1=O	25.1µM*	-19.4%	?	15.4%	?	?
CSc1ncc(Cl)c(C(=O)Nc2nnc(SC)s2)n1	-22.9%	/	-3.5	-11.8%	5.7%	-20.4%
CCN(CC)C1=CC(=[N+]2CCCC2)CC(C)(C)C1	?	-26.9%	-95.4*	-13.8%	?	-0.8%
c1ccc([C@@H]2CO2)cc1	-16.0%	-13.2%	/	-12.7%	21.0%	/
CN(C)CCn1c(=N)n(CC(O)c2ccc(Cl)c(Cl)c2)c2ccccc21 (stereo not drawn)	?	/	-36.4	/	7.08µM*	-1.0%
COCCNc1nc(-c2ccc(OC)cc2)c(-c2ccc(OC)cc2)s1	-22.1%	/	-68.9*	/	?	-23.8%
CC1=C(C(=O)N(C)C)CC(CC(=O)NCc2cccc3ccccc23)C(=O)N1Cc1ccc(F)cc1 (stereo not drawn)	-13.0%	15.7%	7.4	-16.1%	/	/
OC[C@@H]1CN(Cc2ccc(F)cc2)C[C@H](n2cnc3c(Nc4ccccc4)ncnc32)O1	-1.1%	-2.5%	?	-0.6%	/	/
Cc1nn(S(=O)(=O)c2ccc(Cl)cc2)c(C)c1S(=O)(=O)N1CCCCCC1	?	-4.3%	3.5	-2.0%	/	/
COC(=O)Nc1nc2ccc(C(=O)c3cccs3)cc2[nH]1	19.6%	?	-75.3*	?	-8.2%	-4.6%
COc1ccccc1OCC(=O)N(Cc1nc(-c2ccccc2)no1)C(C)C	-2.1%	-9.4%	-5.3	-12.4%	3.16µM*	-7.2%
Cc1cc(C(=O)Nc2c(C)nn(Cc3ccc(F)cc3)c2C)on1	-8.1%	i	37.3	-16.3%	3.0%	1.8%
CCOc1cc(/C=N/NC(=O)Cc2ccc(C(F)(F)F)cc2[N+](=O)[O-])c(Br)cc1OC	-23.5%	-7.9%	-20.5	-4.6%	?	5.0%
